Measured values: ChEMBL document CHEMBL3988442, “University of Dundee, Small-Polar-MMV Screening Library” (2021)
Out of some 48,000 compounds screened, about 13,000 (27%) showed an effect of 50% or more. This is one part of the list.

test system: Wolbachia pipientis; assay: Anti-Wolbachia Cell-Based Screen; format: functional; parameters: scale not given: in the data most compounds retested in dose-response had high values; conditions: 5 µM

SMILES | Percent Effect [%]
CN(CC(N)=O)Cc1cc(Cl)cc2cccnc12 | -12.39
CCOc1ccc(CN2CCN(CCOC)[C@@H]3CS(=O)(=O)C[C@@H]32)cc1 | -4.58
NC(=O)CN(CC(N)=O)Cc1cccc(Oc2ccccc2)c1 | -1.216
CCCN1C[C@H]2CC[C@@H]1CN(C(=O)c1ccc(N(C)CCO)cc1)C2 | -0.2946
Cc1n[nH]c(CN2CCN(Cc3ccccc3)[C@@H]3CS(=O)(=O)C[C@@H]32)n1 | -3.3
Cc1cc(C(=O)N2CCN(c3nc4c(C(C)C)cccc4s3)CC2)no1 | 100.9
CCOc1ccnc(N2CCN(CCOC)CC2)n1 | -0.8063
O=C(NCC1CCSCC1)N(CCCO)C1CCc2ccccc21 (stereo not given) | 6.335
Cc1cnc(CN2CCCC(c3cc(C(N)=O)[nH]n3)C2)o1 (stereo not given) | 1.908
Cc1c(CNC(=O)C2CCCCCN2C)oc2ccccc12 (stereo not given) | 0.5854
CCC(=O)N1CCCC(c2cc(Nc3ncccn3)nc(C)n2)C1 (stereo not given) | -9.589
CS(=O)(=O)N1CC[C@H]2OCC[C@@]2(C(=O)NCc2ccccn2)C1.O=C(O)C(F)(F)F | 125.2
CC[C@H](C)[C@H](N)C(=O)N1CC(=O)c2sc(NCc3ccccc3)nc2C1 | 97.62
Cc1cc(NC(=O)N2CCN(C)CC2C)n(CCC#N)n1 (stereo not given) | -16.44
COc1cccc(CNc2cnn(C)c(=O)c2Cl)c1 | -15.43
CCn1cc(NC(=O)NCC2(N3CCOCC3)CCSC2)cn1 (stereo not given) | -22.54
Cn1ncc2c(=O)[nH]c(CN3CCCc4cc(F)ccc43)nc21 | -1.731
COc1cc(NC(=O)NC2CCCC2)ccc1N1CCOC1=O | 8.686
O=C(CCc1cc2n(n1)CCCN(C(=O)c1ccccn1)C2)NC1CC1 | 1.644
Fc1ccccc1CC1CCN(Cc2cscn2)CC1 | 12.39
N#Cc1ccc(NCCCOCC2CCCO2)c(F)c1 (stereo not given) | -11.95
CN(Cc1n[nH]c(=O)n1CCc1ccccc1F)S(C)(=O)=O | -6.047
CCCS(=O)(=O)N1CCCC(c2nc(-c3ccccc3)c[nH]2)C1 (stereo not given) | 7.84
Cn1cc(C(=O)Nc2ccc3c(c2)N(C(=O)c2ccco2)CC3)nn1 | 115.2
COCCn1ccc2ccc(C(=O)N3CCN(C(C)=O)CC3)cc21 | 108.9

SMILES | Percent Effect [%]
O=c1cc2c(nn1CN1CCOCC1)CCC2 | 1.556
CCOC(=O)N1[C@@H](c2ccco2)[C@@H](C(=O)NC)C[C@]12CCCCNC2=O | 102
CCn1cnnc1C1CCCN(C(=O)COc2ccc(Cl)cc2)C1 (stereo not given) | 6.691
CCn1cc(C(=O)N2CCCC3(CCC(=O)N(CCC(C)C)C3)C2)cn1 (stereo not given) | 12.9
COCC1CC2(CCN(Cc3cnn(C)c3)CC2)CN1C(C)C.O=C(O)C(F)(F)F.O=C(O)C(F)(F)F (stereo not given) | -6.847
COCC1CN(Cc2ccc(OC)cc2)Cc2nnn(CC3CC3)c21.O=C(O)C(F)(F)F (stereo not given) | -5.304
Cn1cc(C(=O)CC2CCCN2C(=O)c2cncc3ccccc23)cn1 (stereo not given) | 0.2394
O=C(CSCC1CC1)N1CCc2[nH]nc(COc3ccccc3)c2C1 | 108.9
CCS(=O)(=O)N1CCC(c2nnc(C3CC3)o2)CC1 | -10.63
COc1cc(C2CC(=O)NCc3nc4sccn4c32)cc(OC)c1O (stereo not given) | -15.83
CCc1nc(C)c(CN2CCN(c3ncnc4scc(C)c34)CC2)[nH]1 | -4.164
O=C(CCNC1(c2nccs2)CCCC1)N1CCOCC1 | -14.98
O=C(O)C(F)(F)F.O=C(c1ccsc1)N1CCc2onc(COc3ccccn3)c2C1 | -81.7
Cc1cnn(CC2CCCN2Cc2ncc(-c3ccccc3)o2)c1 (stereo not given) | -2.575
Cc1ccccc1CN1CCCC1c1cncc(Nc2nncs2)n1 (stereo not given) | 132.3
Cc1c(CS(C)(=O)=O)cccc1NC(=O)CC1CCCC1 | -14.57
Cc1occc1CNC(=O)C1(C)CCCN1C(=O)c1ccccc1 (stereo not given) | -1.558
O=C(O)c1cccnc1CN1CCCCC1CCc1ccccn1 (stereo not given) | 108.5
O=C(c1c[nH]cn1)N1CCC(n2cc(-c3ccsc3)nn2)CC1 | -0.5309
C[C@@H]1CN(C2CCN(Cc3nn(C)c4cccc(Cl)c34)CC2)C[C@H](C)O1 | 24.58
COc1ccc(/C=C/CN2CCC3(CC2)CN(C)C(=O)O3)cc1 | -13.05
CCn1cc(CN2CCCN(C(=O)CCc3ccccc3)CC2)cn1 | 96.36
O=C(NCc1cnc2n1CCN(c1ncc(F)cn1)CC2)C1CCC1 | 15.93
COCC(C)N1CCc2onc(-c3ccc(F)c(F)c3)c2C1 (stereo not given) | -3.283
c1cc(CNCCC2CCCO2)ccn1 (stereo not given) | -4.656

SMILES | Percent Effect [%]
CC(C)C1CN(C(=O)c2cc(=O)[nH]c(=O)[nH]2)CCC(=O)N1CC1CC1 (stereo not given) | 7.498
CC(CNC(=O)c1ccc(Cl)cc1I)N1CCCC1 (stereo not given) | -14.44
CC(C)C1CN(C(=O)c2nccnc2N)CCS1 (stereo not given) | -3.274
CN(C)Cc1cnc(C2CCN(C(=O)c3cc(F)cc(F)c3)C2)[nH]1 (stereo not given) | 116.9
Cc1nc(C2CCCN(C(=O)c3ccc(S(C)(=O)=O)cc3)C2)no1 (stereo not given) | 120.9
COc1ccc(C2=CCN(C(=O)C3CCN(C)C(=O)C3)CC2)cc1 (stereo not given) | -8.99
COCCNC(=O)Cn1c(-c2cccc(Cl)c2)nc(C)c(CCO)c1=O | 141.8
COc1ccccc1CN1CC[C@H](c2nnc(-c3cncn3C)o2)C1 | -5.308
CCC(C)N1Cc2c(C(=O)N3CCOCC3)nn(C)c2C1.O=C(O)C(F)(F)F (stereo not given) | 101.3
O=c1cc(N2CCCCC2)cnn1CCCn1cccn1 | 21.14
c1cc(-c2nc3c(c(NCCn4ccnn4)n2)CCNCC3)ccn1 | -0.7039
CC(C)n1nc(CN2CCCC2)c2c1CN(CC1CC1)CC2.O=C(O)C(F)(F)F.O=C(O)C(F)(F)F | 114.1
Cc1noc(NS(=O)(=O)c2ccc(Cl)s2)c1C | -16.85
CC(=O)N[C@@H]1CN(c2nc(C(N)=O)cs2)C[C@H]1c1ccc(C)o1 | 3.94
CN(CCN(C)S(=O)(=O)CC1CCOCC1)c1ccccc1 | -10.63
Cc1nnc2n1CC(CNc1cnc3ccccc3n1)CC2 (stereo not given) | 0.6716
Cc1[nH]c(=O)c(C#N)cc1C(=O)N1C[C@@H](CN2CCCC2)C[C@H](CO)C1 | 10.61
COC(=O)CCCn1ccnc1C(C)c1ccccc1 (stereo not given) | 30.01
Cc1cc(C)n(CC2CCCN2C(=O)c2ccc(NC3CC3)nc2)n1 (stereo not given) | 104.7
CCc1nc(CN2CCOC(Cn3nc(C)nc3C)C2)no1 (stereo not given) | 5.512
Cc1nc([C@H]2C[C@@H]3CCN(Cc4scnc4C)C[C@H]3O2)no1.O=C(O)C(F)(F)F | -18.74
CC(NC(=O)NCCOc1ccc(Cl)cc1)c1nncn1C (stereo not given) | 7.354
CC(C)(C)c1cc(NC(=O)CN2CCCCC2Cn2cncn2)on1 (stereo not given) | -6.385
CCN1C(=O)CC[C@]12CC[C@@H](NC(=O)NCc1cccnc1)CC2.O=C(O)C(F)(F)F | 126.1
CNC(=O)Cc1ccc(-n2ccnc2-c2ccc(C(=O)O)s2)cc1 | -11.42
